CIT2-GFP yeast – modulators of TOR pathway CIT2-GFP in S. cerevisiae; 320,000 tested, 0.065% active; S. cerevisiae CIT2-GFP strain, flow cytometry, 3 h; 100 means same as DMSO wells; GFP response vs DMSO, % at 10 µM;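 active = GFP response relative to DMSO above a set limit, near the screen mean plus 3 SD, cut at about 150% in these data; inconclusive = Fewer than 70 cells measured for a yeast strain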;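 also: ratio of well median GFP fluorescence to mean of DMSO wells on the plate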
RPL19A TOR yeast – alters RPL19A-GFP fluorescence in TOR pathway yeast screen; S. cerevisiae RPL19A-GFP strain, flow cytometry, 3 h; active compounds read low; percent response vs DMSO, % at 10 µM; 330,000 tested, 0.3% active; AID 2025;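 active = percent response vs DMSO below 50%; inconclusive = fewer than 70 events counted for the yeast strain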;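 also: median channel GFP fluorescence of the barcoded RPL19A-GFP strain; ratio of sample median GFP to plate DMSO average so 100% = DMSO; lower means less RPL19A-GFP as with rapamycin TOR inhibition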
MEP2 TOR yeast – alters MEP2-GFP fluorescence in TOR pathway yeast screen; S. cerevisiae MEP2-GFP strain, flow cytometry GFP, 3 h; 100% = DMSO control level; 330,000 tested, 0.51% active; GFP response vs DMSO, % at 10 µM;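 active = GFP response versus DMSO above a set limit, roughly screen mean plus 3 SD, cut at about 180% in these data; inconclusive = fewer than 70 cells counted for a yeast strain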;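 also: median GFP fluorescence of the barcode-gated MEP2-GFP cells per well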
JMJD2C inh – blocks human GASC-1 demethylase activity. Q9H3R0. GST-JMJD2C(1-420) H3K9me3 demethylation, DELFIA europium. inhibition, % at 2.35 µM. 330,000 tested, 0.069% active;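 active = more than half of a compound's replicate wells show inhibition beyond 50%, single wells judged on their own value; inconclusive = some, but no more than half, of replicates pass 50% inhibition; inactive = no replicate passes 50% inhibition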;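 also: signal counts dimethyl H3K9 product captured on neutravidin plate; 0% = median of DMSO wells and 100% = 0.3 times that DMSO median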
Target sequence (Q9H3R0 1-420 limits assumed): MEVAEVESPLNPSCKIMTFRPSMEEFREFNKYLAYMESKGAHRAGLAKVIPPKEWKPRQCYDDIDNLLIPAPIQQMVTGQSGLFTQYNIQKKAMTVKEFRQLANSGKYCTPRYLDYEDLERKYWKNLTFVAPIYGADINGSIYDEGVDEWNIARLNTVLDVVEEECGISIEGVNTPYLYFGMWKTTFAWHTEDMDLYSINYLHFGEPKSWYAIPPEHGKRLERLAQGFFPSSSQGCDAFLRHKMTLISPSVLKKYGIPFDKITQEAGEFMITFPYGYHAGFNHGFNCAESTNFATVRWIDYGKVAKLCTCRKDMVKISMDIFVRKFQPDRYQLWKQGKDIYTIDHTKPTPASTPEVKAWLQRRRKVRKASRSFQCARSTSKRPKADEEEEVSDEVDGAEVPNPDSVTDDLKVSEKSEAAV
AGP1 TOR yeast – yeast TOR pathway AGP1-GFP modulation; 320,000 tested, 0.02% active; AID 2066; GFP response vs DMSO, % at 10 µM; S. cerevisiae AGP1-GFP multiplex flow cytometry, 3 h; GFP as percent of DMSO wells;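 active = GFP response relative to DMSO above a set limit, near screen average plus 3 SD, cut at about 150% in these data; inconclusive = fewer than 70 cells counted for the yeast strain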;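 also: median GFP channel fluorescence of the gated AGP1 strain per well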
LAP4 TOR yeast – modulators of TOR pathway LAP4-GFP in S. cerevisiae; S. cerevisiae LAP4-GFP multiplex, flow cytometry GFP, 3 h; median GFP as percent of DMSO wells; GFP response vs DMSO, % at 10 µM; 320,000 tested, 0.34% active;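 active = GFP response vs DMSO above a set limit, about the screen mean plus 3 SD, cut at about 150% in these data; inconclusive = under 70 cell events counted for the yeast strain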
Starred values were filed as active, the others as inactive; i = inactive; ? = inconclusive; nt = no result shown; + = active, no number; [ ] = dose if it differs, or a comment. The list is not random: actives were taken first. Their share in the collection is about 0.97%.

SMILES	CIT2-GFP yeast	RPL19A TOR yeast	MEP2 TOR yeast	JMJD2C inh	AGP1 TOR yeast	LAP4 TOR yeast
COc1ccc(CNC(=S)Nc2ccc(S(N)(=O)=O)cc2)cc1	84.3	92.9	89.7	2.3	91.2	89.4
Cc1ccc(S(=O)(=O)NNC(=O)c2sc(NS(=O)(=O)c3ccccc3)nc2C)cc1	?	57.1	493.8*[may fluoresce violet]	-19.1	?	85.0
O=C(COc1ccccc1)NC1CCCCCCC1	95.5	103.3	101.4	7.8	94.0	101.1
CCC(CC)c1nc(C(N)=O)c2[nH]c(=O)n(-c3ccc(OC)c(OC)c3)c2n1	?	47.1*[may fluoresce violet]	600.9*[may fluoresce violet]	0.9	?	125.5
CCCn1nc(C(=O)OCC(=O)c2ccc3c(c2)NC(=O)CO3)c2ccccc2c1=O	169.4*	60.2	+	-4.7	253.8*	346.0*
Oc1c(Br)cc(Br)cc1/C=N/c1nc2c(s1)CCCC2	?	47.0*[may fluoresce violet]	90.3	11.6	14.9	103.0
COc1cccc(CCN2CCC(CNS(=O)(=O)c3cc(-c4cc(C)no4)ccc3C)CC2)c1	?	15.2*[may fluoresce violet]	162.6	1.3	?	63.8
CC1C/C(=C/c2ccncc2)C(=O)/C(=C/c2ccncc2)C1 (centres undefined)	?	37.9*[may fluoresce violet]	389.1*[may fluoresce violet]	18.2	10.4	124.6
O=c1cc(-c2ccc(O)c(O)c2)oc2c(C3O[C@H](CO)[C@@H](O)[C@H](O)[C@H]3O)c(O)cc(O)c12 (some centres undefined)	111.0	104.8	91.3	64.0*	93.0	104.5
CC1CCCCC1NC(=O)COC(=O)c1ccc2c(c1)NC(=O)CS2 (centres undefined)	86.0	92.9	93.0	nt	96.4	91.5
COCCn1c(C)nnc1SCC(=O)NNC(=O)c1ccc(Cl)cc1	100.8	95.4	97.9	-3.2	102.8	103.4
CN1/C(=C\C(=O)c2cccc(S(=O)(=O)N3CCCCC3)c2)C(C)(C)c2ccccc21	162.1*	116.0	156.9	-0.8	109.4	120.9
COCCN(CC(=O)Nc1cccc(C)c1C)C(=O)c1cc(-c2ccncc2)nc2ccccc12	93.7	94.6	88.6	2.0	93.7	91.1
O=S(=O)(c1ccc(Oc2ccc(-c3nnco3)cc2)nc1)N1CCC(Cc2ccccc2)CC1	?	26.7*[may fluoresce violet]	222.0*[may fluoresce violet]	i	?	80.4
CCCCOc1ccc(C(=O)N2CCN(c3ccc(N4CCOCC4)nn3)CC2)cc1	69.9	77.5	79.0	8.7	68.0	157.5*
C=CCN(Cc1ccco1)S(=O)(=O)c1ccc(Cl)cc1	155.6*[may fluoresce green]	88.8	110.7	-0.8	116.1	102.1
Cc1noc(C)c1NC(=O)N(C)C[C@H]1Oc2ccc(NC(=O)NC3CCCCC3)cc2C(=O)N([C@H](C)CO)C[C@@H]1C	108.8	100.7	100.9	nt	103.5	107.1
COc1ccc(NC(=O)c2cnn3c(C(F)(F)F)cc(-c4ccco4)nc23)cc1OC	?	nt	250.1*[may fluoresce violet]	2.2	27.1	85.0
CCN(CC)Cc1nc2c(c(=O)[nH]1)C1(CCCC1)Cc1ccccc1-2	91.8	102.1	92.2	1.6	102.0	103.0
COc1cc(O)c(CCC(=O)c2ccc(OC)c(OC)c2)c(OC)c1	98.2	107.3	107.4	-5.0	96.2	98.3
Cc1onc(-c2ccccc2)c1C(=O)Nc1nnc(-c2ccncc2)s1	92.6	102.4	103.9	2.7	98.8	109.5
CCCCOC(=O)Nc1ccc(S(=O)(=O)Nn2cnnc2)cc1	?	38.8*[may fluoresce violet]	278.0*[may fluoresce violet]	9.2	?	73.3
CCCOC(=O)Nc1ccc(S(=O)(=O)Nn2cnnc2)cc1	95.3	95.1	98.7	8.2	99.0	99.3
Cc1ccc2c(c1)c1c3n2CCCNC3CCC1 (centres undefined)	104.1	100.4	117.2	86.3*	104.3	108.2
Cc1cccnc1Nc1nc(-c2ccccc2)cs1	103.7	104.3	102.0	6.6	97.5	87.5
COCCNC(=O)C(=O)Nc1cc2c3c(c1)CC(=O)N3CCC2	?	61.1	226.3*[may fluoresce violet]	11.6	18.2	89.1
Cn1ccc(NC(=O)c2ccc(Cl)cc2Cl)n1	88.3	95.3	94.7	-1.1	93.7	97.7
O=C(NCc1cccs1)c1cccnc1C(=O)O	96.7	97.3	99.4	58.6*	98.9	96.3
